WRN inhibitor – WRN helicase (human) inhibition; Q14191; AID 651768; Potency, µM (titrated, usually from 114 µM), without a hit: at the top dose activity change, negative = inhibition, actives largely listed as inhibitors; WRN helicase unwinding, fluorescent forked duplex, kinetic; actives 0.46% (n = 360,000); further: on the % scale 0 is the no-effect control and ±100 the full control effect; nearly all actives have a fitted effect of over 55% in size
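WRN at 20 nM final was preincubated with compound for 15 min at room temperature; reaction started with 100 nM forked duplex oligonucleotide carrying fluorophore and quencher plus 2 mM ATP (final). Unwinding followed kinetically by red fluorescence (ex 525/em 598 nm).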
Pol kappa inh – DNA polymerase kappa (human) inhibition; Q9UBT6; purified Pol kappa, fluorescent DNA synthesis assay, 10 min; Potency, µM (series often up to 107 µM), without a hit: top-dose activity, negative = inhibition, most hits filed as inhibitors; actives 0.53% (n = 400,000); further: on the % scale 0 is the no-effect control and ±100 the full control effect
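Kinetic fluorescence readout at 0 and 10 min followed reaction start with substrate at 50 nM final. Beforehand, enzyme (10 nM Pol kappa) stood 15 min with compound at room temperature; buffer-only wells were negative controls.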
FEN1 inhibitor – human FEN1 inhibition. P39748. Recombinant FEN1 flap cleavage, fluorescence, 15 min. Potency, µM (titrated, usually from 114 µM), inactives show at the highest dose activity change, negative = inhibition, most hits filed as inhibitors. actives 0.35% (n = 390,000); further: on the % scale 0 is the no-effect control and ±100 the full control effect; nearly all actives have a fitted effect of over 65% in size
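Steps: FEN1 (10 nM) dispensed; compound added by pin tool; 15 min at room temperature; substrate added to 50 nM final; reads at 0 min and 15 min; data normalized and fitted (four-parameter Hill).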
POLH inh – inhibitors of human DNA polymerase eta. actives 1.2% (n = 390,000). AID 588591. recombinant Pol eta, fluorescent DNA replication assay. Q9Y253. Potency, µM (titrated, usually from 114 µM), without a hit: at the top dose activity change, negative = inhibition, usual class: inhibitors; further: on the % scale 0 is the no-effect control and ±100 the full control effect
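Fluorescent replication assay: 50 nM final substrate added after a 15 min room-temperature compound preincubation with 10 nM enzyme. Signal taken at 0 min and again at 10 min.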
Pol iota inh – blocks human DNA polymerase iota activity | AID 588590 | Q9UNA4 | actives 1% (n = 390,000) | Potency, µM (highest dose often 115 µM), for the others: at the highest dose activity, negative = inhibition, hits mostly inhibitors | Pol iota fluorescent replication assay, 10 min
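Pol iota at 10 nM preincubated 15 min with compounds at room temperature; reaction started with fluorescent substrate, 50 nM final. Fluorescence read kinetically at 0 and 10 min; buffer-only wells as negative control.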
Pol beta inh – blocks human DNA polymerase beta activity | AID 485314 | Potency, µM (series often up to 114 µM), for the others: top-dose activity change, negative = inhibition, most hits filed as inhibitors | Pol beta primer extension/strand displacement, fluorescence kinetic | actives 1.3% (n = 340,000) | P06746; further: on the % scale 0 is the no-effect control and ±100 the full control effect
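10 nM enzyme + cpd, 15 min RT; start with substrate 50 nM final; read 0 min and after 10 min RT. Corrected, normalized data; 4-parameter Hill curve fit.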
* marks the source's active call; other numbers are inactive results; ? = inconclusive; · = no result given; ! = a repeat was not active; [ ] = another dose, or the depositor's remark. An excerpt weighted towards active compounds, which were near 2.4% of everything screened. The call rests on the fitted dose curve; in most records, active means well fitted curve in the direction sought with a large enough effect; inconclusive means small, poorly fitted or top-dose-only effect, or another doubt; inactive means no such curve, though single readings can be large; an effect the other way counts as inactive or inconclusive. Potency means the concentration at half of the fitted maximal effect.

SMILES	WRN inhibitor	Pol kappa inh	FEN1 inhibitor	POLH inh	Pol iota inh	Pol beta inh
O=C(OCC(=O)N1CCN(c2ccccc2)CC1)c1ccc2ncsc2c1	-13%	-40%	-1%	?	?	89µM*
COc1ccccc1-c1noc(-c2ccc(NC3CCCC3)c([N+](=O)[O-])c2)n1	·	-4%	12%	1%	?	?
CC(=O)Nc1ccc(NC2=CC(=O)c3ccccc3C2=O)cc1	-10%	-10%	-9%	?	58%	-15%
Cc1ccc(C(=O)N/N=C/c2ccc([N+](=O)[O-])s2)cc1	-15%	-15%	-5%	-5%	?	28µM*
CC(/C=N/NC(=O)c1cccc(F)c1)=C\c1ccccc1	-1%	-18%	-22%	-8%	1%	18µM*
COc1ccc2nc(NC(=O)c3nc(S(=O)(=O)Cc4ccc(C)cc4)ncc3Cl)sc2c1	·	?	-2%	?	89µM*	?
CCC1=NN2C(=N)/C(=C\c3ccc(SCc4ccco4)o3)C(=O)N=C2S1	50µM*	?	-29%	16µM*	22µM*	13µM*
NC(CSC(c1ccccc1)(c1ccccc1)c1ccc2c(c1)OCO2)C(=O)O (configuration not stated)	-6%[11.6 µM]	·	·	35µM*	·	·
COc1ccc(-c2cc3ncc(C)n3c(Nc3ncccc3C(N)=O)n2)cc1OC	·	-15%[60.1 µM]	?	·	·	·
O=C(CCC1CCCC1)NNC(=O)c1cc2ccccc2cc1O	-10%[57.1 µM]	-5%	-11%	-14%	?	50µM*
O=C(/C=C/c1ccc(Br)o1)Nc1nccs1	-6%	?	-20%	?	20µM*	?
CSc1ccc(NC(=O)CSc2nc3[nH]c(=O)cc(O)c3s2)cc1	?	56µM*	?	40µM*	?	·
Cc1ccc(-n2c(Cc3ccccc3)nnc2SCc2nc(-c3cccs3)no2)cc1C	·	-10%	-5%	-19%	-9%	-1%
CCN(CCCCO)c1nc(C)nc2c1c(C)c(C)n2-c1c(C)cc(C)cc1C	·	-7%[60.1 µM]	·	·	·	·
O=C(Nc1ccccc1)c1ccc(N2CCN(c3ccccn3)CC2)c(S(=O)(=O)N2CCOCC2)c1	-12%	-12%	-15%	-18%	89µM*	-20%
COc1ccc(C2Nc3ccccc3C(=O)N2Cc2ccco2)cc1 (configuration not stated)	·	-8%	5%	·	19%	·
COc1ccc(/C=N/NC(=O)CCC(=O)Nc2ccccc2)cc1OC	0%	-30%	5%	-2%	?	?
COc1ccc(Nc2cc(C(=O)NCCCN(C)Cc3ccccc3)c3ccccc3n2)cc1OC	·	-20%[60.1 µM]	-20%	-19%	-13%	?
Cc1cccc(N2CCN(C(=O)c3noc4c3COc3ccc(C)cc3-4)CC2C)c1 (configuration not stated)	-2%	?	-10%	-13%	50µM*!	2%
O=C(c1cccc(Cl)c1)N1CCC(c2nc3c(nnn3Cc3ccc(F)cc3F)c(=O)[nH]2)CC1	·	14%	-8%	-21%	8%	23%
CN1C(C(=O)Nc2ccccn2)=C(O)c2sc(Cl)cc2S1(=O)=O	-4%	-10%	13%	0%	79µM*	?
O=C(O)C(c1ccccc1)N1C(=O)/C(=C/c2cccs2)SC1=S (configuration not stated)	-29%	0%	3%	-8%	?	1%
COc1cc(/C=N/NC(=O)Cc2ccc(Br)cc2)cc(OC)c1O	-5%	-13%	6%	-16%	61%	22µM*
CCOCCOc1cc(NCc2ccccc2)c2ncn(C(C)C)c2c1	4%[11.6 µM]	-24%	?	-23%	35µM*	·
COc1ccc(C(=O)COC(=O)c2ccc3c(c2)OCCO3)c(OC)c1	-14%	-26%	-6%	?	?	·
CN1c2ccccc2C(C)(C)C12C=Nc1c(ccc3ccccc13)O2 (configuration not stated)	?	-3%	-17%	-18%	?	2%
Cc1ccc(/C=N/n2c(C)cc(C)c(C#N)c2=O)o1	-3%	-1%	-2%	-16%	2%	-1%
O=C(Nc1ccc(S(=O)(=O)Nc2nccs2)cc1)c1ccncc1	10%[57.1 µM]	·	·	·	·	·
COc1ccc2nccc(/C=C/c3ccc(N(C)C)cc3)c2c1	·	1%	-3%	·	3%	·
CC(C)N1C(=O)S/C(=C/c2ccccc2OCc2ccc(C(=O)O)cc2)C1=O	-13%	?	?	89µM*	?	1%

High-throughput results: PubChem, National Center for Advancing Translational Sciences (NCATS)
